Screening results from PubChem BioAssay.
Most compounds without a hit are left out; they make up all but 7.3% or so of the library.
Rab9 promoter act = activates the Rab9 promoter; Huh7 Rab9 promoter-luciferase reporter, luminescence, 24 h; Potency, µM (series often up to 9.22 µM), inactives show at the highest dose activation, negative = inhibition, actives largely listed as activators; 320,000 compounds, 2.8% hits; note: % of control where 0% means no effect; nearly all actives have a fitted effect of over 60% in size
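Huh7 cells stably carrying a Rab9 promoter-luciferase reporter, 1500 cells per well in OP-MEM I with 10% FBS, treated with compound 24 hours at 37C. Luciferase activity read by luminescence after 10 minutes with Amplite reagent.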
NPC1 promoter act = NPC1 promoter activation. Huh7 NPC1 promoter luciferase reporter, 24 h. AID 485313. 320,000 compounds, 2.4% hits. Potency, µM (titrated, usually from 9.22 µM), without a hit: at the highest dose activation, actives largely listed as activators; note: % of control where 0% means no effect; nearly all actives have a fitted effect of over 60% in size
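Quantitative HTS used a cell-based reporter: Huh7 cells stably bearing the NPC1 promoter upstream of luciferase were treated with compounds for 24 h, and promoter activation was read as luminescence.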
SMN2 splice up = SMN2 splice variant enhancement; 210,000 compounds, 2.8% hits; HEK293 SMN2-luciferase splicing reporter, luminescence, 30-36 h; Potency, µM (doses to about 46.1 µM), without a hit: at the highest dose activity change, positive = activation, usual class: activators; note: % of control where 0% means no effect; nearly all actives have a fitted effect of over 55% in size
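HEK293 cells carry an SMN2 […]–luciferase reporter in which exon 7 inclusion puts luciferase in frame. Cells were plated 10-12 h before compound addition, then incubated 30-36 h at 37C. ONE-Glo luminescence was read; sodium butyrate at 4.5 mM final served as control.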
FLuc counter = firefly luciferase modulation, counter-screen for miR-21 project; purified FLuc, Km substrates, luminescence inhibition; Potency, µM (series often up to 57.5 µM), without a hit: top-dose activity change, negative = inhibition, usual class: inhibitors; 360,000 compounds, 6.9% hits;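 note: plate controls were vehicle for no effect and reference inhibitor for full effect; nearly all actives have a fitted effect of over 55% in size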
Target sequence (P08659 whole entry, looked up): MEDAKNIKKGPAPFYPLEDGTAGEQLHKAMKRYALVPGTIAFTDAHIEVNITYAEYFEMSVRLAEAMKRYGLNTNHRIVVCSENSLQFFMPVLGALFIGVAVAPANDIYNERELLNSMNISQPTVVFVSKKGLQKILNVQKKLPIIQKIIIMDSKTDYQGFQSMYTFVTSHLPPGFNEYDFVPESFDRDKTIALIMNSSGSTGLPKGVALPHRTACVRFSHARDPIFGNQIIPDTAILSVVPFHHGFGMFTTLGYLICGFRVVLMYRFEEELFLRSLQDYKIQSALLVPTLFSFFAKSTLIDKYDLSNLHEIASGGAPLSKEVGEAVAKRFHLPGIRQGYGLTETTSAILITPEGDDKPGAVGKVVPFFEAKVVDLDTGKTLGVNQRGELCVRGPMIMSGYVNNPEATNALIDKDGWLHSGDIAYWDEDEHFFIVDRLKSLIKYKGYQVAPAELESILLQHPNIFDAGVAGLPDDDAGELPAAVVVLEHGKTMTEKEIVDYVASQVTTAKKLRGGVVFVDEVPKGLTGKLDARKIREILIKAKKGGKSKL
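Purified P. pyralis luciferase, 10 nM final, with Km-level 10 uM D-luciferin and 10 uM ATP in 50 mM Tris acetate pH 7.5, 10 mM Mg acetate, 0.01% Tween-20, 0.05% BSA; 6-point qHTS titration about 60 µM downward; luminescence read.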
Luc counter = blocks Kinase-Glo luciferase, a counter-screen artifact; Kinase-Glo luciferase, ATP luminescence, 8 min; Potency, µM (top dose mostly 38.3 µM), without a hit: at the top dose activity change, negative = inhibition, most hits filed as inhibitors; 200,000 compounds, 0.28% hits; AID 1379; note: % is set by controls: 0 for no effect and ±100 for the full control effect; nearly all actives have a fitted effect of over 60% in size
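Kinase-Glo luciferase light output from ATP and luciferin was measured with 10 uM ATP, within the enzyme's linear range. Buffer: 50 mM imidazole pH 7.2, 50 mM KCl, 7 mM MgCl2, 0.01% Tween 20, 0.05% BSA; luminescence read after 8 min at ambient temperature.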
ELG1 genotox = induces genotoxicity in HEK293T cells with luciferase-tagged ELG1. 330,000 compounds, 1.3% hits. HEK293T ELG1-luciferase reporter, luminescence, 16 h. Potency, µM (top dose mostly 46 µM), without a hit: at the top dose activity change, positive = activation, actives largely listed as activators; note: % of control where 0% means no effect; nearly all actives have a fitted effect of over 60% in size
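Quantitative HTS format in 1536-well plates. HEK293T ELG1-luciferase reporter cells receive test compound and are incubated 16 hr at 37 °C, 5% CO2; ONE-Glo added, 30 min room temperature, then luminescence read.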
* = called active by the depositor; ? = inconclusive; · = not tested or not shown; [ ] = another dose, or the depositor's remark. Calls come from the whole dose curve; as a rule, active = well fitted curve in the direction sought with a large enough effect; inconclusive = small, poorly fitted or top-dose-only effect, or another doubt; inactive = no such curve, though single readings can be large; an effect the other way counts as inactive or inconclusive. Potency is the fitted concentration of half-maximal effect.

SMILES	Rab9 promoter act	NPC1 promoter act	SMN2 splice up	FLuc counter	Luc counter	ELG1 genotox
CC(C)/C=N/Nc1nc(-c2ccc(Br)cc2)cs1	?	?	4.6%	7.57µM*	1.3%	?
CCc1ccccc1OCC(=O)Nc1cccc(S(=O)(=O)NC2=NCCC2)c1	1.2%	1.7%	·	19µM*	·	1.0%
COc1cc(NC(=O)c2nnn(CC(=O)Nc3ccccc3)c2N)cc(OC)c1	·	·	·	4.5%	·	·
Oc1oc(C=Nc2ccc(F)cc2F)c2ccccc12	0.8%	-1.0%	25.2%	5.1%	-2.3%	-0.5%
O=c1c2c(nc3cc(-c4ccccc4Cl)[nH]n13)CCS2	3.55µM*	?	15.8µM*	8.49µM*	-19.7%	?
N#C/C(=C\c1ccc[nH]1)C(=O)Nc1ccccc1F	0.501µM*	1.26µM*	·	?	·	11.6µM*
Cc1c(Cl)cccc1Nc1nc(NCCO)c2ccccc2n1	-4.0%	3.9%	·	15.1µM*	·	-2.8%
Cc1cc(OCc2cc(C(=O)N(C)Cc3ccccn3)no2)cc(C)c1Cl	3.98µM*	3.98µM*	·	12µM*	·	?
COc1ccc(C(=O)Nc2cnn(Cc3c(F)cccc3Cl)c2)cc1OC	16.1%	18.9%	·	19µM*	·	5.4%
COc1cc(NCC[C@@H]2CCCCN2)c2ncccc2c1	·	·	-86.6%[9.22 µM]	·	-4.7%[7.66 µM]	·
Cn1cccc1C(=O)NC1CCCCCC1	2.24µM*	?	·	16.9µM*	·	?
COc1cc2c(cc1OC)C(COc1cc(C)cc(C)c1)N(C(=O)C(C)(C)C)CC2 (stereo unspecified)	·	·	·	4.1%	·	·
Oc1cc(-n2cccn2)c(O)cc1-n1cccn1	-2.0%	-0.5%	·	16.9µM*	·	?
O=C(N=Nc1c(O)n(Cc2ccccc2)c2ccccc12)c1ccncc1	8.2%	11.5%	·	23.9µM*	·	-6.3%
CCn1c(/N=C/c2ccc(OC)cc2O)nc2ccccc21	9.3%	-0.5%	·	0.953µM*	·	1.4%
CCn1cc(C(=O)NCCCN2CCC(C)CC2)c(=O)c2cc(S(=O)(=O)N3CCCC3)ccc21	-6.2%	-3.1%	-7.4%	-2.3%	-1.6%	0.1%
CCOC(=O)N1CCC(c2cc(=O)n3[nH]c(-c4ccccc4)cc3n2)CC1	-1.0%	0.3%	8.6%	-2.6%	2.8%	2.3%
CCc1ccc(C(=O)COC(=O)c2cncc(Br)c2)cc1	-6.9%	-4.1%	-18.5%	15.1µM*	-2.0%	-4.7%
COc1ccc(SC[C@H](CC(C)C)N2CCN(CCc3ccccc3)CCC2=O)cc1	0.5%	13.8%	·	19µM*	·	-2.5%
N#C/C(=N\Nc1cccc(F)c1)C(=O)C1CC1	-0.7%	1.5%	·	-8.2%	·	-5.8%
CCOC(=O)N1CCN(C(=O)Nc2ccc3nc(C)sc3c2)CC1	-0.4%	0.4%	?	5.6%[2.3 µM]	-2.7%	6.2%
COC(=O)C1=C(C(=O)OC)[C@@H]2N(C)c3ccc(OC)cc3[C@@]23C[C@@H](C(=O)OC)N(S(=O)(=O)c2ccc(C#N)cc2)C3=N1	·	·	-0.5%[9.22 µM]	·	-2.5%[7.66 µM]	·
C=CCn1c(=S)[nH]c2nc3c(cc2c1=O)CCCC3	15.7%	18.9%	-14.2%	-15.8%	-14.5%	16.4µM*
CC(=O)c1ccc(NC(=O)CSc2nccn2C)cc1	10.6%	22.1%	·	-7.6%	·	12.8%
CN(C)c1ccc(-c2cc(NCc3ccccc3)ncn2)cc1	·	·	0.794µM*	·	-5.4%	·
SMILES	Rab9 promoter act	NPC1 promoter act	SMN2 splice up	FLuc counter	Luc counter	ELG1 genotox
O=C(Cc1cccs1)Nc1ccc(N2CCOCC2)cc1	?	?	?	16.9µM*	10.6%	?
COc1cc(OC)cc(C(=O)Nc2cccc3cccnc23)c1	-4.5%	-5.1%	·	?	·	-5.9%
Cc1cc2nc(-c3ccc[nH]c3=O)n(Cc3ccc(F)cc3)c2cc1C	-3.1%	-1.0%	·	-16.5%	·	-0.9%
COc1ccc(C(=O)Nc2nc(CC(=O)NCCc3ccccc3OC)cs2)cc1	5.3%	-5.9%	·	2.69µM*	·	-6.5%
COc1ccc(Cl)cc1NC(=O)c1cc2ccccn2n1	·	·	·	-2.2%	·	·
Cc1ccc(C)c(-c2csc(NC(=O)C3=COCCO3)n2)c1	0.5%	-1.6%	·	?	·	?
O=C(N/C(=C/c1ccc2c(c1)OCO2)C(=O)N1CCOCC1)c1cccs1	-1.1%	0.6%	-4.8%	-0.2%	-2.0%	-0.9%
Fc1ccc(COc2ccc(C(=S)N3CCCC3)cc2)cc1	1.26µM*	2.24µM*	·	21.3µM*	·	?
COc1ccc(OCC(O)Cn2c(NCCO)nc3c2c(=O)n(C)c(=O)n3C)cc1 (stereo unspecified)	·	·	-51.7%	3.3%	·	·
S=C(Nc1ccc(Cl)cc1)Nc1ccc2c(c1)OCCO2	?	?	·	10.7µM*	·	10.7%
Cc1ccc(SC[C@H](CC(C)C)N2CCN(CCc3ccccc3)CCC2=O)cc1	11.5%	17.6%	·	16.9µM*	·	5.3%
CCOc1ccc2cc(C(=O)NCc3ccccc3)c(=N)oc2c1	-5.9%	0.4%	·	21.3µM*	·	?
N#C/C(=C\c1cccs1)C(=O)Nc1ccccn1	1.58µM*	2.24µM*	·	3.38µM*	·	?
CCn1c(C)nnc1SCC(=O)Nc1ccc2c(c1)OCCO2	22.3%	1.4%	·	?	·	20.5%
Cc1ccccc1OCC(=O)N/N=C/c1cn(C)c2ccccc12	12.7%	-1.5%	·	15.1µM*	·	-2.2%
Fc1ccc(-c2cc(-c3cccs3)cc(-c3ccccc3)n2)cc1	-7.8%	-0.3%	·	-4.5%	·	-2.2%
COc1ccc(OC(=O)c2ccc(Cl)cc2)c(C(C)=O)c1	-3.2%	-5.0%	·	?	·	14.8%
O=C(NCc1ccccc1)c1cccc(NC(=O)c2ccco2)c1	-4.9%	5.6%	-29.9%	-17.4%	0.4%	3.0%
O=C(Nc1ccc(F)cc1F)c1csc(-c2ccccc2)n1	19.9%	18.0%	17.1%	?	0.9%	?
CC1CN(C(=O)CSc2nnc(NC(=O)NC(C)(C)C)s2)CC(C)O1 (stereo unspecified)	-3.7%	-0.6%	·	23.9µM*	·	4.4%
COCCOC(=O)c1ccccc1C(=O)OCCOC	·	·	-4.0%	·	·	·
C=CCNC(=O)c1ccccc1NC(=O)Nc1ccccc1	17.5%	7.5%	19.5%	19µM*	-17.3%	5.7%
Cc1c(-c2ccccc2)[nH]n2c(=O)c3c(nc12)CCCC3	?	?	11.2µM*	15.1µM*	-4.5%	?
COc1ccc(OC(=O)c2cc3ccccc3o2)cc1	-2.1%	0.1%	29.1%	0.536µM*	-7.1%	1.0%
Cc1ccc(C(=O)COC(=O)c2cnccn2)cc1[N+](=O)[O-]	-4.2%	2.2%	6.8%	5.9%	1.8%	1.1%
